Test results published in the supplement of paper PMC6555819.

How the values were obtained:
Test in all cases: PBM binding z-score (relative to random genomic background probes); higher = stronger binding; sequences stand for … in GC…GCGATTGACAGCGTAGAATGAAGG
[1] = system: PPARg:RXRa DBDmut IVT, anti-RXR (DBD mutation: RXRa K156A/R161A, NR concentration 270 nM, RXRa partner concentration 90 nM)
Method in brief: (§1)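 Antibodies against each partner of ligand-free nuclear receptor dimers (one per run) detected binding on custom Agilent 4×180K protein-binding microarrays after 1 h incubation. The double-stranded probes had 34-nt variable regions carrying direct-repeat seeds, single-nucleotide variants, half-site ablations and random human genomic background sequences. Binding z-scores, from regression-normalized fluorescence, use the random background probes as reference.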

[2] = system: PPARg:RXRa IVT, anti-PPARg (NR concentration 270 nM, RXRa partner concentration 90 nM)
Method in brief: as §1

[3] = system: PPARg DBDmut:RXRa IVT, anti-PPARg (DBD mutation: PPARg1 K132A/R137A, NR concentration 270 nM, RXRa partner concentration 90 nM)
Method in brief: as §1

[4] = system: PPARg DBDmut IVT, anti-PPARg (DBD mutation: PPARg1 K132A/R137A, NR concentration 270 nM)
Method in brief: as §1

[5] = system: PPARg homodimer (NR concentration 180 nM)
Method in brief: as §1

[6] = system: PXR:RXRa (NR concentration 270 nM, RXRa partner concentration 90 nM)
Method in brief: as §1

[7] = system: PXR homodimer (NR concentration 270 nM)
Method in brief: as §1

[8] = system: RARa:RXR (NR concentration 270 nM, RXRa partner concentration 90 nM)
Method in brief: as §1

[9] = system: RARa homodimer (NR concentration 270 nM)
Method in brief: as §1

[10] = system: RARb:RXRa (NR concentration 270 nM, RXRa partner concentration 90 nM)
Method in brief: as §1

CAAACTAGGTCACAGAGATCAAAGTCCGTGCGTA
PBM binding z-score [1]: 8.62 | PBM binding z-score [2]: 9.06 | PBM binding z-score [3]: 1.86 | PBM binding z-score [4]: 1 | PBM binding z-score [5]: 2.16 | PBM binding z-score [6]: 2.28 | PBM binding z-score [7]: 0.448 | PBM binding z-score [8]: 2.78 | PBM binding z-score [9]: 0.89 | PBM binding z-score [10]: 4.03

CTCGAAAGGTCGTGCTCAGGGGAGTATACCAAAC
PBM binding z-score [1]: 0.876 | PBM binding z-score [2]: 1.67 | PBM binding z-score [3]: 0.228 | PBM binding z-score [4]: 0.455 | PBM binding z-score [5]: 1.54 | PBM binding z-score [6]: 2.79 | PBM binding z-score [7]: 0.224 | PBM binding z-score [8]: 3.43 | PBM binding z-score [9]: -0.0621 | PBM binding z-score [10]: 3.88

TGAATGAGGATAAAGATCAGGGAACGTGGCGTCG
PBM binding z-score [1]: -0.598 | PBM binding z-score [2]: 0.0508 | PBM binding z-score [3]: -0.331 | PBM binding z-score [4]: -0.373 | PBM binding z-score [5]: -0.144 | PBM binding z-score [6]: -0.614 | PBM binding z-score [7]: -0.0385 | PBM binding z-score [8]: -0.537 | PBM binding z-score [9]: -0.101 | PBM binding z-score [10]: -0.238

TCTACTTGGTCAAAGGTCACACACTCGAAATGCG
PBM binding z-score [1]: 3.83 | PBM binding z-score [2]: 6.58 | PBM binding z-score [3]: 2.43 | PBM binding z-score [4]: 3.34 | PBM binding z-score [5]: 4.9 | PBM binding z-score [6]: 6.09 | PBM binding z-score [7]: 1.84 | PBM binding z-score [8]: 7.73 | PBM binding z-score [9]: 4.11 | PBM binding z-score [10]: 5.29

AATACAGGGTCACTAGGCCAAAGTAGGTACGAAT
PBM binding z-score [1]: 4.25 | PBM binding z-score [2]: 6.12 | PBM binding z-score [3]: 1.52 | PBM binding z-score [4]: 1.47 | PBM binding z-score [5]: 2.51 | PBM binding z-score [6]: 3.27 | PBM binding z-score [7]: 0.193 | PBM binding z-score [8]: 4.17 | PBM binding z-score [9]: 0.959 | PBM binding z-score [10]: 4.31

TAAATGAGGTTAAAGATCAGGGAACGTGGCGTCG
PBM binding z-score [1]: 3.59 | PBM binding z-score [2]: 4.36 | PBM binding z-score [3]: 2.17 | PBM binding z-score [4]: 2.54 | PBM binding z-score [5]: 1.72 | PBM binding z-score [6]: 2.36 | PBM binding z-score [7]: 0.486 | PBM binding z-score [8]: 3.21 | PBM binding z-score [9]: 1.03 | PBM binding z-score [10]: 2.29

AGAAGGAGGTTATTAAGATCAGGGAATTGCGGTC
PBM binding z-score [1]: 2 | PBM binding z-score [2]: 1.6 | PBM binding z-score [3]: 0.512 | PBM binding z-score [4]: -0.349 | PBM binding z-score [5]: 1.37 | PBM binding z-score [6]: 1.2 | PBM binding z-score [7]: 1.24 | PBM binding z-score [8]: 0.985 | PBM binding z-score [9]: 1.65 | PBM binding z-score [10]: 1.26

GATCGGAGGACAAGGTCAGAGCTTTGTCCGTAGA
PBM binding z-score [1]: -0.00086 | PBM binding z-score [2]: 0.881 | PBM binding z-score [3]: -0.747 | PBM binding z-score [4]: -1.99 | PBM binding z-score [5]: 0.29 | PBM binding z-score [6]: 1.76 | PBM binding z-score [7]: -0.362 | PBM binding z-score [8]: 2.03 | PBM binding z-score [9]: -0.62 | PBM binding z-score [10]: 3.47

CTACCAAGGTGAACAAGGTCGTAGATTACTATTC
PBM binding z-score [1]: 2.43 | PBM binding z-score [2]: 2.87 | PBM binding z-score [3]: 0.349 | PBM binding z-score [4]: 0.813 | PBM binding z-score [5]: 0.756 | PBM binding z-score [6]: 2.37 | PBM binding z-score [7]: 0.924 | PBM binding z-score [8]: 2.56 | PBM binding z-score [9]: 0.0983 | PBM binding z-score [10]: 2.17

GTACCAAGGTAAATAGGTCGTTGATGAGTAGGCG
PBM binding z-score [1]: 1.71 | PBM binding z-score [2]: 2.84 | PBM binding z-score [3]: 0.778 | PBM binding z-score [4]: 0.523 | PBM binding z-score [5]: 0.489 | PBM binding z-score [6]: 0.181 | PBM binding z-score [7]: 0.0446 | PBM binding z-score [8]: 0.634 | PBM binding z-score [9]: 0.265 | PBM binding z-score [10]: 0.675

CCTACTGGGCGAAAAAGGTCATTGATGCCGATAA
PBM binding z-score [1]: 0.836 | PBM binding z-score [2]: 1.94 | PBM binding z-score [3]: -0.234 | PBM binding z-score [4]: -0.941 | PBM binding z-score [5]: 2.25 | PBM binding z-score [6]: 4.39 | PBM binding z-score [7]: 1.04 | PBM binding z-score [8]: 4.66 | PBM binding z-score [9]: 0.67 | PBM binding z-score [10]: 3.68

CGAACTAGGTCATCCAGGACAGGGAATACATTGA
PBM binding z-score [1]: 7.79 | PBM binding z-score [2]: 8.34 | PBM binding z-score [3]: 3.98 | PBM binding z-score [4]: 2.59 | PBM binding z-score [5]: 1.77 | PBM binding z-score [6]: 1.6 | PBM binding z-score [7]: 0.593 | PBM binding z-score [8]: 2.36 | PBM binding z-score [9]: 0.244 | PBM binding z-score [10]: 3.78

TATACACGGTCAAAGGCCAGAGTACGAATGTCGA
PBM binding z-score [1]: 0.134 | PBM binding z-score [2]: 2.39 | PBM binding z-score [3]: 1.55 | PBM binding z-score [4]: 1.14 | PBM binding z-score [5]: 1.12 | PBM binding z-score [6]: 0.507 | PBM binding z-score [7]: 0.583 | PBM binding z-score [8]: 1.13 | PBM binding z-score [9]: 0.418 | PBM binding z-score [10]: 2.85

ATCTCTAGGTTAAGTTCAGTGAAAGATCGATAGA
PBM binding z-score [1]: 3.77 | PBM binding z-score [2]: 3.34 | PBM binding z-score [3]: 1.74 | PBM binding z-score [4]: 1.46 | PBM binding z-score [5]: 2.01 | PBM binding z-score [6]: 2.47 | PBM binding z-score [7]: 2.53 | PBM binding z-score [8]: 1.75 | PBM binding z-score [9]: 1.83 | PBM binding z-score [10]: 2.61

TAGCCTATGTCATTGGGCCAGTATAGTACGCATC
PBM binding z-score [1]: 0.158 | PBM binding z-score [2]: 0.381 | PBM binding z-score [3]: 0.11 | PBM binding z-score [4]: 0.249 | PBM binding z-score [5]: -0.0273 | PBM binding z-score [6]: -0.188 | PBM binding z-score [7]: -0.118 | PBM binding z-score [8]: -0.0244 | PBM binding z-score [9]: -0.0402 | PBM binding z-score [10]: 0.0995

GGAACGAGGGCATTCGAGTTGCTAGCATGGCGAT
PBM binding z-score [1]: 2.56 | PBM binding z-score [2]: 2.02 | PBM binding z-score [3]: -0.0761 | PBM binding z-score [4]: -0.825 | PBM binding z-score [5]: -0.911 | PBM binding z-score [6]: 2.3 | PBM binding z-score [7]: -0.0583 | PBM binding z-score [8]: 0.598 | PBM binding z-score [9]: -0.778 | PBM binding z-score [10]: 1.8

TGAATGAGGTTAAAGATCAGGGAACGTGGCGTCG
PBM binding z-score [1]: 2.04 | PBM binding z-score [2]: 3.27 | PBM binding z-score [3]: 0.612 | PBM binding z-score [4]: 0.495 | PBM binding z-score [5]: 1.15 | PBM binding z-score [6]: 1.99 | PBM binding z-score [7]: 0.0833 | PBM binding z-score [8]: 3.37 | PBM binding z-score [9]: 0.135 | PBM binding z-score [10]: 1.97

CCGAGTAGGTTATGGGGTATTCAGGCAACGGTGA
PBM binding z-score [1]: 3.61 | PBM binding z-score [2]: 3.4 | PBM binding z-score [3]: -0.421 | PBM binding z-score [4]: -0.159 | PBM binding z-score [5]: 1.48 | PBM binding z-score [6]: 0.386 | PBM binding z-score [7]: 0.458 | PBM binding z-score [8]: 0.453 | PBM binding z-score [9]: 1.06 | PBM binding z-score [10]: 0.8

GCGACTGGGGCATAAGCAGGTTACCATAACTTAA
PBM binding z-score [1]: 3.36 | PBM binding z-score [2]: 3.18 | PBM binding z-score [3]: -0.0704 | PBM binding z-score [4]: -1.04 | PBM binding z-score [5]: 0.497 | PBM binding z-score [6]: 0.0393 | PBM binding z-score [7]: -0.431 | PBM binding z-score [8]: 0.498 | PBM binding z-score [9]: -0.34 | PBM binding z-score [10]: 0.653

CAGACTGGGGCAAAGGTTACCATACTCAGTACGA
PBM binding z-score [1]: 5.78 | PBM binding z-score [2]: 6.11 | PBM binding z-score [3]: 0.811 | PBM binding z-score [4]: -0.289 | PBM binding z-score [5]: 1.61 | PBM binding z-score [6]: 2.57 | PBM binding z-score [7]: 0.354 | PBM binding z-score [8]: 3.86 | PBM binding z-score [9]: 0.632 | PBM binding z-score [10]: 2.66

ATCTCTAGGAAACCAAGTTCAGTGAATGCCGAAC
PBM binding z-score [1]: -0.471 | PBM binding z-score [2]: 0.0982 | PBM binding z-score [3]: 0.852 | PBM binding z-score [4]: 0.501 | PBM binding z-score [5]: 0.854 | PBM binding z-score [6]: 1.17 | PBM binding z-score [7]: 1.48 | PBM binding z-score [8]: 0.595 | PBM binding z-score [9]: 1.12 | PBM binding z-score [10]: 0.938

CGTCCAAGGTCAGCAGGTCGGTGAAAGCGACGTG
PBM binding z-score [1]: 2.81 | PBM binding z-score [2]: 2.89 | PBM binding z-score [3]: -0.853 | PBM binding z-score [4]: -0.476 | PBM binding z-score [5]: 2.43 | PBM binding z-score [6]: 2.61 | PBM binding z-score [7]: -0.066 | PBM binding z-score [8]: 3.58 | PBM binding z-score [9]: 0.0156 | PBM binding z-score [10]: 5.19

TCTTGTAGATCACAGGTTAAGAAAGCCGAAGCCT
PBM binding z-score [1]: 2.16 | PBM binding z-score [2]: 1.8 | PBM binding z-score [3]: 0.9 | PBM binding z-score [4]: 0.0684 | PBM binding z-score [5]: 0.447 | PBM binding z-score [6]: 0.186 | PBM binding z-score [7]: -0.359 | PBM binding z-score [8]: 0.737 | PBM binding z-score [9]: -0.789 | PBM binding z-score [10]: 0.464
